# Laboratory results as given in PubChem BioAssay (EPA / NIEHS).
# Activity calls are given as the source filed them. How the source made its calls: active means hit-call score of the fitted dose curve at least 0.9, where 1 is the maximum; inactive means score below 0.9.
# Experiment: ATG_M_19_CIS: Attagene CIS-FACTORIAL HepG2 Assay for M19 Transcription Factor (Internal Marker) (AID 2282939)
# Conditions: HepG2 Attagene CIS-FACTORIAL M19 internal marker reporter; actives raise or lower the signal
# Method in brief: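 HepG2 cells transiently transfected with cis-regulated multiple reporter transcription units were dosed for 24 h; reporter mRNA was quantified by RT-PCR, 6-FAM primer-extension labelling, HpaI digestion and capillary electrophoresis, with bidirectional fitting against DMSO baseline.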
row,Structure (SMILES),outcome
1,c1ccc2c(c1)Cc1ccccc1-2,inactive
2,CN1CCN(c2ccccc2/C=C2\SCCN(c3ccc(Cl)c(Cl)c3)C2=O)CC1,inactive
3,FC(F)(I)C(F)(F)C(F)(F)C(F)(F)C(F)(F)C(F)(F)I,inactive
4,CCC(C)(C)C1CCC(O)CC1 (stereo unspecified),inactive
5,CCc1ccc(CCOc2ccc(CC3SC(=O)NC3=O)cc2)nc1 (stereo unspecified),inactive
6,CC(C)(C)CC(C)(C)c1ccc(O)c(-n2nc3ccccc3n2)c1,inactive
7,CC(C)(C)c1ccc(O)c(C(C)(C)C)c1,inactive
8,N#C[C@@H]1CC(F)(F)CN1C(=O)CNC1CC2CCC(C1)N2c1ncccn1 (stereo partly specified),inactive
9,NC(=O)N1C(=O)C(C(=O)c2cc(Cl)cs2)c2cc(F)c(Cl)cc21 (stereo unspecified),inactive
10,CCCCCCCCCCCCCCCS(=O)(=O)Oc1ccccc1,inactive
11,CCCCCCCC(=O)O,inactive
12,Cc1cc(CCN2CCN(c3nsc4ccccc34)CC2)cc2c1NC(=O)CC2(C)C,inactive
13,COCC(C)O (stereo unspecified),inactive
14,CCCCC(CC)COC(=O)CCCCC(=O)OCc1ccccc1 (stereo unspecified),inactive
15,COc1ccc([N+](=O)[O-])cc1N,inactive
16,CCOC(=O)CC(O)(CC(=O)OCC)C(=O)OCC,inactive
17,CCCCCCCCC(=O)O,inactive
18,Cc1cc(C)c(O)c(C)c1,inactive

row,Structure (SMILES),outcome
1,C#C[C@]1(O)CC[C@H]2[C@@H]3CCC4=CC(=O)CC[C@@H]4[C@H]3CC[C@@]21C,inactive
2,CCCCC[C@H](O)CC(=O)CCc1ccc(O)c(OC)c1,inactive
3,NCC(F)(F)C(F)(F)C(F)(F)C(F)(F)C(F)(F)C(F)(F)C(F)(F)F,inactive
4,O=[N+]([O-])c1ccc(O)cc1,inactive
5,COC(=O)CCCCC(=O)OC,inactive
6,CC(C)CCCCCCOC(=O)CCCCC(=O)OCCCCCCC(C)C,inactive
7,CC(C)(C)c1cc(C(C)(C)C)c(O)c(C(C)(C)C)c1,inactive
8,CCCCCCCCCCCCN1CCCC1=O,inactive
9,Oc1cc2ccccc2c2ccccc12,inactive
10,C[C@@H]1C[C@H]2[C@@H]3CCC4=CC(=O)C=C[C@]4(C)[C@@]3(F)[C@@H](O)C[C@]2(C)[C@@]1(O)C(=O)COP(=O)(O)O,inactive
11,COc1cc(CCC(=O)CC(=O)CCc2ccc(O)c(OC)c2)ccc1O,inactive
12,O=c1c(-c2ccc(O)cc2)coc2cc(O)ccc12,inactive
13,CN(C)C=O,inactive
14,Cc1oc(-c2ccccc2)nc1CCOc1ccc(C[C@H](Nc2ccccc2C(=O)c2ccccc2)C(=O)O)cc1,inactive
15,OC1CCC(C2CCCCC2)CC1 (stereo unspecified),inactive
16,CCCCCCCCOC(=O)CCCCCCCCC(=O)OCCCCCCCC,inactive
17,CC(O)C(=O)O (stereo unspecified),inactive
18,CCc1nn(C2CCCCC2)c2cc(C3(C#N)CCC(C(=O)O)CC3)ccc12 (stereo unspecified),inactive
